Positions count from the first letter of the chain named.
How the values were obtained:
Experiment in all cases: HT-SELEX; high values mean tight binding
Conditions in all cases: protein: recombinant; vector His6-GST; dsDNA, one strand shown
SALL4 ZFC4 WT (HT-SELEX) = target: T1, SALL4 ZFC4 WT (HT-SELEX) (Mus musculus, UniProt Q8BX22 870-940)
T1 sequence: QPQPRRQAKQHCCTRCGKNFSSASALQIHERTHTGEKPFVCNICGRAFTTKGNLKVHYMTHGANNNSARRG
Method in brief: (§1)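 Purified recombinant mouse SALL4 zinc finger cluster 4 (residues 870–940, 1 µg) was incubated with library DNA (1.5 µg first cycle, 200 ng later) in 100 µl of 10 mM Tris–HCl pH 7.5, 50 mM NaCl, poly(dI-dC) and DTT for 10 min at room temperature, with Ni2+ bead capture and reselection for up to 6 cycles in triplicate. MiSeq reads were scanned for 6-mers. Binding signal is each canonical k-mer's read fraction as fold change relative to the initial random library.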

[1] = target: T2, SALL4 ZFC4 R900W (HT-SELEX) (Mus musculus, UniProt Q8BX22 870-940, R900W)
T2 sequence: T1 sequence with R31W
Method in brief: as §1

[2] = target: T3, SALL4 ZFC4 G921D (HT-SELEX) (Mus musculus, UniProt Q8BX22 870-940, G921D)
T3 sequence: T1 sequence with G52D
Method in brief: as §1

Sequence | binding signal (SALL4 ZFC4 WT (HT-SELEX)) [fold-change vs cycle 0] | binding signal [1] [fold-change vs cycle 0] | binding signal [2] [fold-change vs cycle 0]
GGGACA | 0.383 ± 0.0239 | 0.458 ± 0.0236 | 0.564 ± 0.0569
ATGAGG | 0.907 ± 0.0235 | 1.03 ± 0.0436 | 1.06 ± 0.0374
CCCTAC | 0.441 ± 0.0346 | 0.512 ± 0.0309 | 0.603 ± 0.047
CCATTA | 1.33 ± 0.0471 | 1.4 ± 0.0728 | 1.32 ± 0.097
AACAAC | 1.18 ± 0.0643 | 1.26 ± 0.0286 | 1.25 ± 0.0618
TTCCAA | 1.24 ± 0.0535 | 1.32 ± 0.0456 | 1.29 ± 0.0721
GCTTCC | 0.35 ± 0.00821 | 0.454 ± 0.0368 | 0.567 ± 0.0502
AACGCA | 0.504 ± 0.0712 | 0.544 ± 0.00766 | 0.669 ± 0.0225
AAAGGA | 1.36 ± 0.0473 | 1.57 ± 0.109 | 1.44 ± 0.105
CGTGGA | 0.351 ± 0.0215 | 0.435 ± 0.0211 | 0.54 ± 0.0631
ACGTCC | 0.359 ± 0.021 | 0.454 ± 0.0124 | 0.562 ± 0.0557
ACAGGT | 0.824 ± 0.0401 | 0.95 ± 0.0293 | 0.985 ± 0.0191
GTTTAA | 1.69 ± 0.0773 | 1.79 ± 0.0911 | 1.63 ± 0.153
CGTTGA | 0.664 ± 0.053 | 0.763 ± 0.00493 | 0.839 ± 0.0136
ACGAAC | 0.667 ± 0.0536 | 0.807 ± 0.0318 | 0.861 ± 0.0438
ATATAA | 4.98 ± 0.592 | 2.65 ± 0.229 | 2.24 ± 0.302
AGACTC | 0.806 ± 0.0153 | 0.928 ± 0.0387 | 1.01 ± 0.0334
AATCGA | 1.08 ± 0.05 | 1.14 ± 0.0428 | 1.2 ± 0.0389
AAAGCT | 1.01 ± 0.0609 | 1.13 ± 0.0411 | 1.17 ± 0.0323
AGAGTC | 0.786 ± 0.0201 | 0.925 ± 0.0489 | 0.995 ± 0.0509

Sequence | binding signal (SALL4 ZFC4 WT (HT-SELEX)) [fold-change vs cycle 0] | binding signal [1] [fold-change vs cycle 0] | binding signal [2] [fold-change vs cycle 0]
CGGTTA | 0.677 ± 0.0447 | 0.748 ± 0.0385 | 0.801 ± 0.0326
GCAAAC | 0.54 ± 0.031 | 0.598 ± 0.00737 | 0.718 ± 0.0549
GACCTC | 0.415 ± 0.0384 | 0.51 ± 0.0119 | 0.644 ± 0.0572
CGTCAC | 0.375 ± 0.0256 | 0.436 ± 0.013 | 0.545 ± 0.0521
CATATC | 1.68 ± 0.148 | 1.44 ± 0.0706 | 1.39 ± 0.0818
AGCGAA | 0.492 ± 0.0304 | 0.566 ± 0.0332 | 0.686 ± 0.0519
CCGTCA | 0.358 ± 0.0271 | 0.431 ± 0.0281 | 0.531 ± 0.0693
CTGTTC | 0.771 ± 0.0432 | 0.893 ± 0.0123 | 0.959 ± 0.0166
ATTGCG | 0.438 ± 0.0111 | 0.47 ± 0.0102 | 0.614 ± 0.0595
CTATAC | 1.32 ± 0.0145 | 1.46 ± 0.0569 | 1.37 ± 0.0569
TGTCAA | 1.12 ± 0.0378 | 1.266 ± 0.01 | 1.26 ± 0.0283
GTCATA | 1.45 ± 0.0661 | 1.36 ± 0.05 | 1.34 ± 0.0974
TCTTAA | 2.07 ± 0.0682 | 2.14 ± 0.15 | 1.86 ± 0.222
ATCAGG | 0.876 ± 0.0408 | 0.991 ± 0.0415 | 1 ± 0.0437
CGTGAA | 0.669 ± 0.0388 | 0.776 ± 0.0286 | 0.834 ± 0.041
AACCCG | 0.371 ± 0.0321 | 0.432 ± 0.0178 | 0.538 ± 0.0569
CTTCAA | 1.25 ± 0.0505 | 1.41 ± 0.0826 | 1.33 ± 0.122
ACTTGA | 1.33 ± 0.0337 | 1.5 ± 0.0479 | 1.41 ± 0.0888
GATTCC | 0.9 ± 0.0488 | 0.964 ± 0.0255 | 1.03 ± 0.0179
AGATCA | 1.29 ± 0.0762 | 1.44 ± 0.0715 | 1.46 ± 0.0921

Sequence | binding signal (SALL4 ZFC4 WT (HT-SELEX)) [fold-change vs cycle 0] | binding signal [1] [fold-change vs cycle 0] | binding signal [2] [fold-change vs cycle 0]
CACACG | 0.405 ± 0.0118 | 0.525 ± 0.0166 | 0.649 ± 0.0779
AACCCT | 0.85 ± 0.042 | 0.958 ± 0.0297 | 0.971 ± 0.0387
AGTGGA | 0.862 ± 0.03 | 0.954 ± 0.0352 | 0.964 ± 0.0435
AAGATA | 2.25 ± 0.105 | 2.22 ± 0.148 | 1.9 ± 0.223
CCAAGC | 0.327 ± 0.034 | 0.384 ± 0.0115 | 0.516 ± 0.0505
GATGGA | 0.878 ± 0.0295 | 0.978 ± 0.0402 | 0.97 ± 0.0258
AGGCAG | 0.306 ± 0.00652 | 0.366 ± 0.0295 | 0.484 ± 0.0834
ACTTCG | 0.679 ± 0.0273 | 0.7885 ± 0.004 | 0.854 ± 0.0495
CTGAAC | 0.859 ± 0.0362 | 0.995 ± 0.0342 | 1.01 ± 0.0412
AACCGT | 0.674 ± 0.0289 | 0.776 ± 0.0238 | 0.826 ± 0.0315
TATGGA | 1.65 ± 0.0906 | 1.46 ± 0.0813 | 1.37 ± 0.0965
AAGCTT | 1.18 ± 0.0611 | 1.27 ± 0.0133 | 1.24 ± 0.0566
GAACCC | 0.462 ± 0.0176 | 0.565 ± 0.0113 | 0.668 ± 0.0409
AACACT | 1.28 ± 0.027 | 1.39 ± 0.0403 | 1.33 ± 0.0261
CTCCCA | 0.474 ± 0.0284 | 0.569 ± 0.0121 | 0.655 ± 0.0274
ACACAC | 0.701 ± 0.0589 | 0.815 ± 0.0148 | 0.903 ± 0.0448
CGGGTA | 0.363 ± 0.0204 | 0.435 ± 0.0153 | 0.521 ± 0.0456
ATTAAG | 2.1 ± 0.107 | 2.09 ± 0.139 | 1.82 ± 0.22
AAACAA | 1.75 ± 0.117 | 1.82 ± 0.0942 | 1.66 ± 0.151
AAATGT | 1.68 ± 0.0685 | 1.7 ± 0.0668 | 1.58 ± 0.133

Source: publication PMC9838217, “Structure of SALL4 zinc finger domain reveals link between AT-rich DNA binding and Okihiro syndrome”
